According to PubChem BioAssay AID624086 (Broad Institute, 2012):

test: TCF/LEF luciferase signal increase in HEK293T – cell-based, firefly luciferase, dry powder, orthogonal assay for GSK3b inhibitor project, dose response (AID 624086); conditions: HEK293T TCF/LEF firefly luciferase reporter, 24 h; series mostly up to 26 µM; activity change, negative = inhibition: at the top concentration;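 active = fitted half-maximal effect concentration at or below the top concentration tested; inactive = the rest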

Activity change, negative = inhibition, inactive:
CC(C)c1ccc(-c2nn(-c3ccccc3)cc2/C=N/O)cc1 0%
COc1ccccc1C1C2=C(CC(C)(C)CC2=O)Nc2onc(C)c21 (configuration not stated) -0.313%
Cc1cccc(C2C3=C(CC(C)(C)CC3=O)Nc3n[nH]c(C)c32)c1 (configuration not stated) -1.07%
Cc1[nH]nc2nc3c(c(-c4ccccc4)c12)C(=O)CC(C)(C)C3 -1.12%
COc1ccc(-c2nn(-c3ccccc3)cc2/C=N/O)cc1OC -1.01%
COc1ccccc1C1C2=C(CC(C)(C)CC2=O)Nc2ccccc21 (configuration not stated) 0.0477%
Cc1[nH]nc2c1C(c1cccnc1)C1=C(CC(C)(C)CC1=O)N2 (configuration not stated) -11.7%
CC1(C)CC(=O)C2=C(C1)Nc1n[nH]c(C(F)(F)F)c1C2c1cc(F)ccc1OC(F)(F)F (configuration not stated) 3.06%
COc1ccccc1C1C(C(C)=O)=C(C)Nc2n[nH]c(C)c21 (configuration not stated) -1.13%
Cc1[nH]nc2c1C(C)C1=C(CC(C)(C)CC1=O)N2 (configuration not stated) -0.0284%
Cc1[nH]nc2c1C(c1ccc(Cl)s1)C1=C(CC(C)(C)CC1=O)N2 (configuration not stated) 0%
Cc1[nH]nc2c1C(c1ccc(C(F)(F)F)cc1)C1=C(CC(C)(C)CC1=O)N2 (configuration not stated) -0.0415%
COc1ccccc1C1C2=C(CCCC2=O)Nc2n[nH]c(C)c21 (configuration not stated) -0.107%
Cc1[nH]nc2c1C(C1CC1)C1=C(CC(C)(C)CC1=O)N2 (configuration not stated) -0.118%
COc1ccccc1[C@@H]1C2=C(CC(C)(C)CC2=O)Nc2n[nH]c(C)c21 -0.562%
Cc1[nH]nc2c1C(c1ccc(F)cc1)C1=C(CC(C)(C)CC1=O)N2 (configuration not stated) 0%
COc1ccccc1C1C2=C(CC3(CCCCC3)CC2=O)Nc2n[nH]c(C)c21 (configuration not stated) -0.39%
